For 45 sequences, binding signal results are on record in publication PMC5892938, “SARNAclust: Semi-automatic detection of RNA protein binding motifs from immunoprecipitation data”.

In all, about 11,000 sequences were measured (“log2 fold change”: median about 0.00022, highest 2% from about 0.34 on). The list shows a part of the results.

This assay addresses GST-SBP-SLBP (stem-loop binding protein) (Homo sapiens, UniProt Q14493 1-270). Nature of the assay: targeted RNA Bind-n-Seq; RBNS binding buffer: 25 mM Tris pH 7.5, 150 mM KCl, 3 mM MgCl2, 0.1% Tween, 0.5 mg/mL BSA, 1 mM DTT; 27 nM protein, 750 pM RNA pool; temperature not stated; high values mean tight binding. The conditions noted are these: protein: recombinant; tags: N-terminal GST and SBP (pGEX6P1-SBP); structured_RNA. A digest of the protocol: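 Read counts per sequence supply the binding signal, defined as the DEseq fold change on a binary-logarithm scale. These counts came from RNA of a designed, T7-transcribed oligo pool at 750 pM that bound 27 nM of GST-SBP-tagged protein, made in Rosetta(DE3) pLysS E. coli and glutathione-purified, in RBNS binding buffer. The bound RNA was reverse transcribed with a 10-nucleotide barcoded primer, PCR-amplified and sequenced on a MiSeq with 200-cycle paired-end reads, then processed with FLASH and HISAT2 and collapsed by barcode.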
With “GGUCACGUCUCAAUCAACUCAUACGAGGGGGGGAAAACCCCUUUACCCUCAAUAUCAACAGCUCGCAGUCAAG”, the binding signal was found to be 0.313 ± 0.436 log2 fold change. Then “GGUCACGUCUCAAUCAACUCAUACGAGGGGGGGAAAACCCCUUUACCCUCAAAUUCAACAGCUCGCAGUCAAG”, with 0.598 ± 0.45 log2 fold change; and “GGUCACGUCUCAAUCAACUCAUAAGAGGGGGGGAAAACCCCUUUACCCUCACACUCAACAGCUCGCAGUCAAG”, with 0.455 ± 0.444 log2 fold change. As for “GGUCACGUCUCAAUCAACUCACAAGAGGGGGGGAAAACCCCUUUACCCUCACUCUCAACAGCUCGCAGUCAAG”, the binding signal was 0.304 ± 0.385 log2 fold change. Then “GGUCACGUCUCAAUCAACUCGCAAGAGGGGGGGAAAACCCCUUUACCCUCACAAUCAACAGCUCGCAGUCAAG”, with 0.536 ± 0.414 log2 fold change; and “GGUCACGUCUCAAUCAACUCACAAGAGGGGGGGAAAACCCCUUUACCCUCGUCCUCAACAGCUCGCAGUCAAG”, with 0.385 ± 0.429 log2 fold change; and “GGUCACGUCUCAAUCAACUCAAUCCCAGGAGUUUGCUCCUGCAUAUUCAACAGCUCGCAGUCAAG”, with 0.355 ± 0.208 log2 fold change. Take “GGUCACGUCUCAAUCAACUCAGUCCCAGGAGUUUCCUCCUGUAAAUUCAACAGCUCGCAGUCAAG”: the binding signal turned out to be 0.371 ± 0.28 log2 fold change.

For the sequence “GGUCACGUCUCAAUCAACUCAGUCCCAGGAGUUUUCUCCUGCUAAUUCAACAGCUCGCAGUCAAG”, the binding signal came out at 0.335 ± 0.235 log2 fold change.

With “GGUCACGUCUCAAUCAACUCAUCCGCAGGAGUUUCCUCCUGGUAUUUCAACAGCUCGCAGUCAAG”, the binding signal turned out to be 0.483 ± 0.25 log2 fold change. Then “GGUCACGUCUCAAUCAACUCAUCCUCAGGAGUUUGCUCCUGCAUAUUCAACAGCUCGCAGUCAAG”, with 0.313 ± 0.205 log2 fold change; and “GGUCACGUCUCAAUCAACUCAUCUCCAGGAGUUUCCUCCUGCUUUUUCAACAGCUCGCAGUCAAG”, with 0.328 ± 0.198 log2 fold change; and “GGUCACGUCUCAAUCAACUCAAUCCCAGGAGUUUCCUCCUGUUUUUUCAACAGCUCGCAGUCAAG”, with 0.312 ± 0.215 log2 fold change. For the sequence “GGUCACGUCUCAAUCAACUCUUUCUCAGGAGUUUCCUCCUGCAUUUUCAACAGCUCGCAGUCAAG”, the binding signal is 0.312 ± 0.164 log2 fold change. Then “GGUCACGUCUCAAUCAACUCAUCCUCAGGAGUUUCCUCCUGCAAACUCAACAGCUCGCAGUCAAG”, with 0.314 ± 0.204 log2 fold change; and “GGUCACGUCUCAAUCAACUCAUCCCCAGGAGUUUGCUCCUGCAUUCUCAACAGCUCGCAGUCAAG”, with 0.306 ± 0.225 log2 fold change; and “GGUCACGUCUCAAUCAACUCAGUCUCAGGAGUUUCCUCCUGCUAUUUCAACAGCUCGCAGUCAAG”, with 0.343 ± 0.24 log2 fold change. On to “GGUCACGUCUCAAUCAACUCAAUCUCAGGAGUUUUCUCCUGCUAUUUCAACAGCUCGCAGUCAAG”, for which the binding signal stood at 0.339 ± 0.222 log2 fold change. Then “GGUCACGUCUCAAUCAACUCUUAAGAGGGGGGGAAAACCCCUUUACCCUCAACGUCAACAGCUCGCAGUCAAG”, with 0.385 ± 0.451 log2 fold change. Then “GGUCACGUCUCAAUCAACUCUUAAGAGGGGGGGAAAACCCCUUUACCCUCAAAAUCAACAGCUCGCAGUCAAG”, with 0.666 ± 0.398 log2 fold change; and “GGUCACGUCUCAAUCAACUCUUAAGAGGGGGGGAAAACCCCUUUACCCUCGCCAUCAACAGCUCGCAGUCAAG”, with 0.455 ± 0.394 log2 fold change; and “GGUCACGUCUCAAUCAACUCUUCUCCCAGGGAAAUCCCUGGUAUACUCAACAGCUCGCAGUCAAG”, with 0.329 ± 0.25 log2 fold change. Then “GGUCACGUCUCAAUCAACUCAACUCCCAGGGAAACCCCUGGUAAAUUCAACAGCUCGCAGUCAAG”, with 0.307 ± 0.342 log2 fold change; and “GGUCACGUCUCAAUCAACUCUUCUCCCAGGGAAAUCCCUGGUAAACUCAACAGCUCGCAGUCAAG”, with 0.359 ± 0.267 log2 fold change. On to “GGUCACGUCUCAAUCAACUCAUCCCCCAGGGAAAUCCCUGGUUAAUUCAACAGCUCGCAGUCAAG”, for which the binding signal was 0.368 ± 0.293 log2 fold change. Then “GGUCACGUCUCAAUCAACUCUUCUCCCAGGGAAAGCCCUGGUAAACUCAACAGCUCGCAGUCAAG”, with 0.33 ± 0.26 log2 fold change; and “GGUCACGUCUCAAUCAACUCAUCGCCCAGGGAAAGCCCUGGUUAAUUCAACAGCUCGCAGUCAAG”, with 0.329 ± 0.337 log2 fold change; and “GGUCACGUCUCAAUCAACUCAAUCCCCAGGGAAAUCCCUGGUAAAUUCAACAGCUCGCAGUCAAG”, with 0.453 ± 0.315 log2 fold change. In the case of “GGUCACGUCUCAAUCAACUCUUCUUCCAGGGAAAUCCCUGGCAAACUCAACAGCUCGCAGUCAAG”, the binding signal stood at 0.309 ± 0.268 log2 fold change.

Regarding “GGUCACGUCUCAAUCAACUCUUCUUCCAGGGAAAUCCCUGGUAAUUUCAACAGCUCGCAGUCAAG”, the binding signal stood at 0.413 ± 0.238 log2 fold change. For the sequence “GGUCACGUCUCAAUCAACUCAAUCUCCAGGGAAAUCCCUGGCUAAUUCAACAGCUCGCAGUCAAG”, the binding signal is 0.315 ± 0.249 log2 fold change. With “GGUCACGUCUCAAUCAACUCAAUCUCCAGGGAAAUCCCUGGUUAAUUCAACAGCUCGCAGUCAAG”, the binding signal worked out at 0.348 ± 0.266 log2 fold change. As to “GGUCACGUCUCAAUCAACUCUAAAGAGGGGGGGAAAACCCCUUUACCCUCAUCAUCAACAGCUCGCAGUCAAG”, the binding signal stood at 0.394 ± 0.392 log2 fold change. With “GGUCACGUCUCAAUCAACUCCUCAGAGGGGGGGAAAACCCCUUUACCCUCCUUAUCAACAGCUCGCAGUCAAG”, the binding signal stood at 0.431 ± 0.416 log2 fold change. Then “GGUCACGUCUCAAUCAACUCUCAAGAGGGGGGGAAAACCCCUUUACCCUCAUUAUCAACAGCUCGCAGUCAAG”, with 0.622 ± 0.45 log2 fold change; and “GGUCACGUCUCAAUCAACUCAUUAGAGGGGGGGAAAACCCCUUUACCCUCAUCAUCAACAGCUCGCAGUCAAG”, with 0.333 ± 0.443 log2 fold change; and “GGUCACGUCUCAAUCAACUCUAUAGAGGGGGGGAAAACCCCUUUACCCUCAUCAUCAACAGCUCGCAGUCAAG”, with 0.306 ± 0.416 log2 fold change.

For the sequence “GGUCACGUCUCAAUCAACUCUAAAGAGGGGGGGAAAACCCCUUUACCCUCCUACUCAACAGCUCGCAGUCAAG”, the binding signal was 0.315 ± 0.441 log2 fold change. Then “GGUCACGUCUCAAUCAACUCCUCAGAGGGGGGGAAAACCCCUUUACCCUCAUUAUCAACAGCUCGCAGUCAAG”, with 0.4 ± 0.421 log2 fold change; and “GGUCACGUCUCAAUCAACUCACUAGAGGGGGGGAAAACCCCUUUACCCUCAUCGUCAACAGCUCGCAGUCAAG”, with 0.311 ± 0.421 log2 fold change.

In the case of “GGUCACGUCUCAAUCAACUCACUAGAGGGGGGGAAAACCCCUUUACCCUCAUUAUCAACAGCUCGCAGUCAAG”, the binding signal was 0.408 ± 0.406 log2 fold change.

On to “GGUCACGUCUCAAUCAACUCCCCAGAGGGGGGGAAAACCCCUUUACCCUCAAAUUCAACAGCUCGCAGUCAAG”, for which the binding signal was 0.402 ± 0.428 log2 fold change.

For “GGUCACGUCUCAAUCAACUCCUCAGAGGGGGGGAAAACCCCUUUACCCUCCCAUUCAACAGCUCGCAGUCAAG”, the binding signal came to 0.356 ± 0.426 log2 fold change. Then “GGUCACGUCUCAAUCAACUCCACGGAGGGGGGGAAAACCCCUUUACCCUCAAAUUCAACAGCUCGCAGUCAAG”, with 0.543 ± 0.46 log2 fold change; and “GGUCACGUCUCAAUCAACUCUCUAGAGGGGGGGAAAACCCCUUUACCCUCCCAUUCAACAGCUCGCAGUCAAG”, with 0.325 ± 0.44 log2 fold change.
